Assay [1] is described as follows: resazurin metabolic signal in HepG2 cells – cell-based, resazurin fluorescence, 24 h, PK04 Diversity Set, profiling panel (AID 1172). Also: test concentration not given here. To be noted: HepG2 viability, higher = more signal.
The nature of assay [2]: budding yeast growth changes without added modifier – OD600, strain BY4716, 24 h, basal condition, primary screen (AID 1173). To be noted: S. cerevisiae BY4716 growth, OD600, 24 h; higher = more signal, called active from +8 up or from −8 down.
A short description of assay [3]: viability profiling in MM1S myeloma cells – cell-based, resazurin fluorescence, basal, 24 h, PK04 Diversity Set, profiling panel (AID 1174).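 Also: MM1S multiple myeloma cell line; test concentration not given here.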 To be noted: higher = more signal, called active from +8 up or from −8 down.
The target of assay [4] is Dihydroorotate dehydrogenase (quinone), mitochondrial (Plasmodium falciparum (isolate 3D7)) (UniProt Q08210). The assay is described as follows: inhibition of P. falciparum DHODH – biochemical, C-terminal His tag, absorbance 600 nm, primary screen (AID 1175).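 Also: recombinant parasite enzyme with a five histidine tag at its C terminus; test concentration not given here.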 To be noted: PfDHODH enzyme, DCIP absorbance 600 nm; higher = more signal, called active from +8 up or from −8 down.
Sequence of Dihydroorotate dehydrogenase (quinone), mitochondrial (Plasmodium falciparum (isolate 3D7)) (Q08210 whole entry, looked up): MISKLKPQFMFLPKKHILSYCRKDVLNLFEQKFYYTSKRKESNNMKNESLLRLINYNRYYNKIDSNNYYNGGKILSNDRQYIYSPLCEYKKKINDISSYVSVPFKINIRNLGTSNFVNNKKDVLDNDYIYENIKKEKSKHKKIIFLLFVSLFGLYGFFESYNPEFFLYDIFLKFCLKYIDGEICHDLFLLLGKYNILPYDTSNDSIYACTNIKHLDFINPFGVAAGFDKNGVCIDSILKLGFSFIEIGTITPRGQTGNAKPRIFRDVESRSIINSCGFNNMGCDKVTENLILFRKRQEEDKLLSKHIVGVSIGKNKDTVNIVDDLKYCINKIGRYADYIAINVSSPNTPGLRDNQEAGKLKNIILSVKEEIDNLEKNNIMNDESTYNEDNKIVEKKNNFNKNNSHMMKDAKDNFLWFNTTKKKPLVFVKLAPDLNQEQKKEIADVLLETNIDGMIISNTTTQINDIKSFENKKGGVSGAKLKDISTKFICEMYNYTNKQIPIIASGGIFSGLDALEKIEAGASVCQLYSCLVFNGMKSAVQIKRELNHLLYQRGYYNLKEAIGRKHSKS

Assay [5] is described as follows: inhibition of PAO1 biofilm formation – strain PAO1, LB-PBS medium, absorbance 600 nm, primary screen (AID 1176). Also: test concentration not given here. To be noted: P. aeruginosa PAO1 growth/biofilm, A600, 12 h; higher = more signal.
The nature of assay [6]: growth modulation of vineyard yeast isolate – strain RM11-1a, OD600, basal, 24 h, primary screen (AID 1177).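 Also: cultures grown under basal conditions with no added stressor; test concentration not given here.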 To be noted: S. cerevisiae RM11-1a growth, OD600, 24 h; higher = more signal, called active from +8 up or from −8 down.
The nature of assay [7]: growth of efflux-deficient E. coli DRC39 – strain DRC39, OD650, 24 h, E. coli filamentation inducers, primary screen (AID 1178).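 Also: growth measured as culture turbidity by optical density at 650 nm; test concentration not given here.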 To be noted: E. coli DRC39 acrAB, higher = more signal, called active from +8 up or from −8 down.
Assay [8] is described as follows: growth of efflux-deficient E. coli DRC39 – strain DRC39, OD650, 48 h, E. coli filamentation inducers, primary screen (AID 1179).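 Also: screen aims at cell division blockers that make cells filament.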 The following applies: E. coli DRC39 delta-acrAB growth, higher = more signal, called active from +8 up or from −8 down.
Assay [9] in a line: viability profiling in RPMI8226 myeloma cells – cell-based, resazurin fluorescence, basal, 24 h, PK04 Diversity Set, profiling panel (AID 1180).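 Also: RPMI8826 multiple myeloma cell line at 5000 cells per well; test concentration not given here.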 The following applies: higher = more signal. (Resazurin is reduced to fluorescent resorufin, in cell work by metabolically active cells.)
Assay [10] addresses E3 ubiquitin-protein ligase XIAP (Homo sapiens) (UniProt P98170). The assay is described as follows: small molecules binding XIAP protein – biophysical, small-molecule microarray, fluorescence 635 nm, primary screen (AID 1181).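 Also: score merges 667 nm emission and signal to noise over triplicate slides.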 To be noted: higher = more signal.

Calls of active or inactive are those of the source. Unless noted, no rule for the calls is given here.

Sequence of E3 ubiquitin-protein ligase XIAP (Homo sapiens) (P98170 whole entry, looked up): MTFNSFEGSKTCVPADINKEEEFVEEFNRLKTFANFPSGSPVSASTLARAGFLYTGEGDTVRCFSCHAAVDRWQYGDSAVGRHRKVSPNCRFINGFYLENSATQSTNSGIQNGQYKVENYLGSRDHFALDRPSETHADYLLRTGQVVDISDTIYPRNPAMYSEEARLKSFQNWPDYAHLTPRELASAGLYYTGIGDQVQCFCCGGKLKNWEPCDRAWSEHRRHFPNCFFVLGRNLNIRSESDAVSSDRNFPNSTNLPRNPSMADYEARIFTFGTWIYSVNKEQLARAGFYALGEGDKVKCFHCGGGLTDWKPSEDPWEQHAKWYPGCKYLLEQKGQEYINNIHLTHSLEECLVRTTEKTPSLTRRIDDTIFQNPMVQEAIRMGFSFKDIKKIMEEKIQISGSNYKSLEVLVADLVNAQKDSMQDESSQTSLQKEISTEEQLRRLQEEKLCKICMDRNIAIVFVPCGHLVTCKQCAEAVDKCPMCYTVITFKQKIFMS

As for `CCCC#C[Si](O[C@H](CC)c1cn(Cc2cccc(Cl)c2)nn1)(C(C)C)C(C)C`, the z-score was 0.345 in assay [1]; -12.9 (active) in assay [2]; 0.0454 (inactive) in assay [3]; -0.0057 (inactive) in assay [5]; 0.61 (inactive) in [6]; 1.11 (inactive) in assay [7]. Also, the z-score is 0.775 (inactive) in assay [8] and 0.33 in assay [9]. In addition, the composite z-score is -0.345 (inactive) in [4] and -0.0855 in assay [10].

As for `C=CCC(OC(C)=O)[C@@H]1[C@@H](N(Cc2ccc(-c3ccccc3)cc2)C(=O)c2cccc3ccccc23)c2cc(OCCCO)ccc2N1C(=O)c1ccc(-c2ccccc2)cc1` (stereo not given in full), the z-score is -0.398 in [1]; -0.467 (inactive) in assay [2]; 0.395 (inactive) in assay [3]; -0.0391 (inactive) in [5]; -0.768 (inactive) in assay [6]; 1.59 (inactive) in assay [7]. For the same compound, the z-score is 0.734 (inactive) in assay [8] and 0.234 in assay [9]. In addition, the values for the composite z-score in assay [4] and in assay [10] were -0.0355 (inactive) and -0.411, respectively.

Turning to `C=CCC(OC(C)=O)[C@@H]1[C@@H](N(Cc2cccc3ccccc23)C(=O)c2ccc(-c3ccccc3)cc2)c2cc(OCCCO)ccc2N1C(=O)c1ccc2ccccc2c1` (stereo not given in full), the z-score in assay [1] is 0.256; in assay [2], 1.04 (inactive); in [3], 0.163 (inactive); in [5] it was 0.845 (inactive); in [6], 0.132 (inactive); in [7] it was 0.0986 (inactive). The z-score was 0.295 (inactive) in assay [8] and 1.23 in [9]. The figures for the composite z-score in assay [4] and in assay [10] were -0.149 (inactive) and 0.0463, respectively.

As for `C=CC[C@]1(C(=O)NCCCOC)N=C(c2ccc(OCCCO)cc2)O[C@H]1c1ccccc1CN=[N+]=[N-]`, the z-score in assay [1] is 0.127; in assay [2], -0.024 (inactive); in assay [3], -0.266 (inactive); in assay [5], 0.978 (inactive); in assay [6] it was -0.755 (inactive); in assay [7] it was -0.161 (inactive). The z-score in assay [8] was -0.347 (inactive); in assay [9], -0.257. The composite z-score in assay [4] was -0.339 (inactive); in [10], -0.0134.

On to `C[N+](C)(C)CCCCCCNC(=O)[C@@H]1C[C@@H]2C(=O)N[C@@H](Cc3ccccc3)C(=O)N2[C@@H]1c1cccc(OCCO)c1`, for which the z-score in assay [1] was 0.844; in assay [2], -0.393 (inactive); in assay [3] it was 0.328 (inactive); in assay [5], -0.27 (inactive); in assay [6], 0.153 (inactive); in [7], 1.14 (inactive). For the same compound, the z-score in assay [8] was 1.35 (inactive); in assay [9], 0.755. Besides, the composite z-score in [4] was -0.0631 (inactive); in assay [10] it was 0.0905.

Consider `CCOC(=O)C1=CC[C@@H](c2ccccc2)N(S(=O)(=O)c2ccc(C)cc2)[C@H]1c1ccccc1C`, for which the z-score in [1] was 1.81; in assay [2], 0.786 (inactive); in assay [3], 0.336 (inactive); in assay [5], -0.377 (inactive); in assay [6] it was -0.59 (inactive); in [7], -0.502 (inactive). Moreover, the z-score in assay [8] was 0.3 (inactive); in [9], 0.686. Also, the composite z-score is -0.494 (inactive) in [4] and -0.0239 in assay [10].

Consider `C#C[C@H](O[Si](C#Cc1ccc(Oc2ccccc2)cc1)(C(C)C)C(C)C)c1ccccc1`, for which the z-score in [1] is -1.03; in assay [2] it was -12.7 (active); in [3] it was -0.675 (inactive); in assay [5], 0.702 (inactive); in assay [6] it was 0.619 (inactive); in assay [7], -0.363 (inactive). The values for the z-score in [8] and in [9] were -0.172 (inactive) and -1.73, respectively. The figures for the composite z-score in assay [4] and in assay [10] were -0.289 (inactive) and -0.132, respectively.

`[N-]=[N+]=NCc1ccccc1[C@@H]1OC(c2ccc(OCCCO)cc2)=N[C@]1(Cc1ccccc1)C(N)=O`: the z-score in assay [1] was 0.854; in [2], -2.19 (inactive); in assay [3] it was -0.422 (inactive); in assay [5] it was 0.177 (inactive); in assay [6], 0.895 (inactive); in [7], 0.671 (inactive). Further, the z-score in assay [8] was -0.492 (inactive); in assay [9], -0.0348. For the same compound, the composite z-score in assay [4] is -0.717 (inactive); in assay [10] it was 0.319.

On to `C=CC[C@]1(C(=O)NCc2ccccc2)N=C(c2ccc(OCCCO)cc2)O[C@H]1c1ccccc1N=[N+]=[N-]`, for which the z-score was -0.0155 in [1]; -0.737 (inactive) in assay [2]; -1.93 (inactive) in [3]; 1.39 (inactive) in assay [5]; 0.599 (inactive) in assay [6]; 0.498 (inactive) in assay [7]. Moreover, the z-score in [8] was -0.822 (inactive); in [9], -1.31. The composite z-score in assay [4] was 1.52 (inactive); in assay [10] it was 0.0623.

`O=C1NC(=O)C2C1C=CC(C(O)c1cc(C(F)(F)F)cc(C(F)(F)F)c1)N2Nc1ccccn1` (stereo not given): the z-score in [1] is -0.85; in assay [2], 0.885 (inactive); in [3], -1.27 (inactive); in assay [5], 1.36 (inactive); in [6], 0.0176 (inactive); in assay [7], -0.509 (inactive). Moreover, the z-score in assay [8] is -1.42 (inactive); in assay [9] it was -1.2. The values for the composite z-score in assay [4] and in assay [10] were -1.14 (inactive) and -0.152, respectively.

With `O=C1C[C@]2(c3ccc([N+](=O)[O-])cc3)C(=O)N(CC(F)(F)F)c3cc(CO)ccc3[C@H]2N1C1CCCCC1`, the z-score is 0.0882 in [1]; 0.434 (inactive) in [2]; 0.679 (inactive) in assay [3]; -0.686 (inactive) in [5]; -0.0434 (inactive) in assay [6]; 0.235 (inactive) in [7]. For the same compound, the z-score in assay [8] was 0.16 (inactive); in [9] it was 0.964. The results for the composite z-score in [4] and in assay [10] were -1.69 (inactive) and -0.273, respectively.

The values are drawn from PubChem BioAssay.
